One may read the AC50 as the midpoint of the concentration-response curve, whichever way the signal moves.

29 compounds from PubChem BioAssay (EPA / NIEHS) can be followed below.

Active and inactive are the calls of the source. The calls were made as follows: active = hit-call score of the fitted dose curve at least 0.9, where 1 is the maximum; inactive = score below 0.9.

Test [1] in a line: ATG_CRE_CIS: Attagene CIS-FACTORIAL HepG2 Assay for human cAMP Responsive Element (CRE) binding protein 3 (AID 2282926). The note with it: HepG2 CRE cis-reporter, Attagene multiplexed mRNA; actives raise or lower the signal. In a few lines:
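Cells carrying cis-regulated reporter constructs respond through their own endogenous factors. After 24 h treatment, RNA is reverse-transcribed, amplified, labelled and sized by capillary electrophoresis; up- and down-regulation are both scored against vehicle.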

Test [2] deals with CCAAT/enhancer-binding protein beta (Homo sapiens) (UniProt P17676). In words: ATG_C_EBP_CIS: Attagene CIS-FACTORIAL HepG2 Assay for human CCAAT/Enhancer Binding Protein (C/EBP) beta (AID 2282927). Conditions: HepG2 Attagene cis-factorial transcription factor reporter; actives raise or lower the signal. In outline:
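Endogenous C/EBPb-driven reporter transcripts measured in transfected human HepG2 cells at 24 h via RT-PCR and capillary electrophoresis of labelled fragments. Activity fitted in both directions relative to DMSO baseline.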

Test [3] in a line: ATG_CMV_CIS: Attagene CIS-FACTORIAL HepG2 Assay for human CMV (Internal Marker) (AID 2282928).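 Also: endpoint acts as a background internal control marker rather than a target.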 The note with it: HepG2 CMV promoter reporter, transcription factor profiling; actives raise or lower the signal. In outline: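 Readout: fluorescent reporter cDNA fragments separated by capillary electrophoresis after RT-PCR and HpaI cut. Cells: HepG2 carrying transfected cis-promoter reporter constructs, dosed 24 h. Endpoint serves as background internal-marker control, fit bidirectionally versus DMSO.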

Test [4] is described as follows: ATG_DR4_LXR_CIS: Attagene CIS-FACTORIAL HepG2 Assay for human Liver X Receptor (LXR), DR4 submotif (AID 2282929). The note with it: HepG2 Attagene DR4 cis-reporter, mRNA transcription; actives raise or lower the signal. In outline:
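Fluorescence intensity of labelled reporter cDNA fragments, separated by capillary electrophoresis, gives the signal. HepG2 cells bearing cis-regulated reporter constructs were treated 24 h; activity fitted bidirectionally relative to DMSO negative control.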

Test [5] concerns the target Aryl hydrocarbon receptor (Homo sapiens) (UniProt P35869). In words: ATG_Ahr_CIS: Attagene CIS-FACTORIAL HepG2 Assay for human Aryl Hydrocarbon Receptor (Ahr) (AID 2282930). The note with it: HepG2 AhR cis-factorial reporter transcription; actives raise or lower the signal. In a few lines:
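Reporter mRNA levels, quantified by RT-PCR and fluorescent capillary electrophoresis, reflect endogenous AhR transcriptional activity in HepG2 cells carrying transfected cis-promoter reporter constructs. Readout at 24 h post-dose; gain or loss fitted against DMSO baseline.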

Test [6] in a line: ATG_AP_2_CIS: Attagene CIS-FACTORIAL HepG2 Assay for human Activator Protein 2 (AP-2) (AID 2282932). Conditions: HepG2 AP-2 cis-reporter, Attagene transcription factor profiling; actives raise or lower the signal. In outline: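 Endogenous transcription factor activity is reported through transfected multiplex reporter constructs in HepG2, after 24 h of compound exposure. Transcripts were quantified by RT-PCR and capillary electrophoresis of fluorescent fragments. Bidirectional fit against DMSO.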

Test [7] in a line: ATG_BRE_CIS: Attagene CIS-FACTORIAL HepG2 Assay for human Bone Morphogenetic Protein (BMP) Response Element (BRE) (AID 2282933). Conditions: HepG2 BMP response element reporter, Attagene transcription factor profiling; actives raise or lower the signal. In outline:
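After a 24 h chemical treatment, transiently transfected HepG2 cells were lysed for RNA; reporter transcripts were quantified by fluorescent RT-PCR and capillary electrophoresis, normalised to DMSO.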

Test [8] concerns the target Retinoic acid receptor alpha (Homo sapiens) (UniProt P10276). In words: ATG_DR5_RAR_CIS: Attagene CIS-FACTORIAL HepG2 Assay for human Retinoic Acid Receptor Alpha (RARE), DR5 submotif (AID 2282934). The note with it: HepG2 Attagene cis-factorial RARE DR5 reporter, mRNA; actives raise or lower the signal. In a few lines: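 Reporter transcripts from a DR5-regulated unit, measured via RT-PCR plus capillary electrophoresis, reflect endogenous RAR activity in transiently transfected human HepG2 liver cells. Exposure lasted 24 h; gain or loss of signal scored against DMSO.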

Test [9] can be described thus: ATG_AP_1_CIS: Attagene CIS-FACTORIAL HepG2 Assay for human Activator Protein 1 (AP-1) (AID 2282931). The note with it: HepG2 Attagene cis-factorial AP-1 reporter mRNA; actives raise or lower the signal. In a few lines:
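Multiplexed HepG2 reporter assay, 24 h dosing. mRNA induction detected by RT-PCR plus capillary electrophoresis. Activity fitted in both directions against DMSO.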

Chain of Retinoic acid receptor alpha (Homo sapiens) (P10276 whole entry, looked up): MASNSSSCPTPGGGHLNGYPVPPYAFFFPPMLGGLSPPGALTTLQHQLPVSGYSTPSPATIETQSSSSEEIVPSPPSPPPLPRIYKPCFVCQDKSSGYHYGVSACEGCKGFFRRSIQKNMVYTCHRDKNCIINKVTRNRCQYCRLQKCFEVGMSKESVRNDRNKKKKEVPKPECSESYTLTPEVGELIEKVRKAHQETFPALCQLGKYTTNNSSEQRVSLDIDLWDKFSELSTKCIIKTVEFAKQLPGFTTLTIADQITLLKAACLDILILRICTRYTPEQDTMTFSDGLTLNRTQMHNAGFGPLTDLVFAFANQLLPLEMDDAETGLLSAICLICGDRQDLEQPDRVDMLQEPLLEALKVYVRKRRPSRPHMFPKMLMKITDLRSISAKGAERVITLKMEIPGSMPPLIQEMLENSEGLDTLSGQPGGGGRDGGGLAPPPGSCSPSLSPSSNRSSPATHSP
Chain of CCAAT/enhancer-binding protein beta (Homo sapiens) (P17676 whole entry, looked up, the tested form may be a part): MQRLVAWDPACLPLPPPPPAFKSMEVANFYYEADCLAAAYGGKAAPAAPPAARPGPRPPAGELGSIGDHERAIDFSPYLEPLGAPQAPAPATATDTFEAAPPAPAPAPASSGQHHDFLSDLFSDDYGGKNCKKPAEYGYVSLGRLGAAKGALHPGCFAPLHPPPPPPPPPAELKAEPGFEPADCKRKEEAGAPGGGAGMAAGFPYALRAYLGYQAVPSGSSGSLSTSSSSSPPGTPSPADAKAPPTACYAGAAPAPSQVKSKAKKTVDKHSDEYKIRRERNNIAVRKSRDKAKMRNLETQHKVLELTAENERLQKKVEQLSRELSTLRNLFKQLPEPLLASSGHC
Chain of Aryl hydrocarbon receptor (Homo sapiens) (P35869 whole entry, looked up): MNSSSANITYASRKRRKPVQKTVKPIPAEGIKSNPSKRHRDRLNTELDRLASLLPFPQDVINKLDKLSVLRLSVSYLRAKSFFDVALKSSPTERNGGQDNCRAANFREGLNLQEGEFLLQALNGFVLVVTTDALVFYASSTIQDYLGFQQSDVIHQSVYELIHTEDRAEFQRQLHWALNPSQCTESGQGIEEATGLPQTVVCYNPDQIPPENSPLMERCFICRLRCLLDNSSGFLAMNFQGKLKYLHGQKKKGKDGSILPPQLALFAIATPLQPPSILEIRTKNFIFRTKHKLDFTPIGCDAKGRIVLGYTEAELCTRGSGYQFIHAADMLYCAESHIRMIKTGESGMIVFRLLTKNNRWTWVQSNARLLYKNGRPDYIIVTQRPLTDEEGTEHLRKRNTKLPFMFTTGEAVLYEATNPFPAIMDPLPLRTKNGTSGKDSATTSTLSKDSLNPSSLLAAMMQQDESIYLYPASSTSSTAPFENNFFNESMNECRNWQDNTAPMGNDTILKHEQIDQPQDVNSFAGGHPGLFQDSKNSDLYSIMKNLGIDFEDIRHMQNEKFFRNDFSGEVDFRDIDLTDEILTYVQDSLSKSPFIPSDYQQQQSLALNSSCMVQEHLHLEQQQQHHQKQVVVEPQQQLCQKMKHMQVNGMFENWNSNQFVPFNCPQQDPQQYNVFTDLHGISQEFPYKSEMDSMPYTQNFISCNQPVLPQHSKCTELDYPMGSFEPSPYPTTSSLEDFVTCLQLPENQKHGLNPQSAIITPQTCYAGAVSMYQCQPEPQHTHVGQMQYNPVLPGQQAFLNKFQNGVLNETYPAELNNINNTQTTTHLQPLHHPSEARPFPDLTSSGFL

For `CC1=CC(O)CC(C)(C)C1` (centres undefined), the call in test [1], in test [2], in test [3], in test [4], in [6] and in test [7] was inactive. Besides, the result in [8] was inactive. In addition, the AC50 in test [5] was 44.9 µM (active).

For the compound `CCCCCc1cccc(=O)o1`, the call in test [1], in test [2], in test [3], in test [4], in [9] and in test [6] was inactive. The outcome in test [7] and in [8] was inactive.

With `CCO[Si](CCC#N)(OCC)OCC`, the call in test [1], in [2], in test [3], in test [4], in test [9] and in test [6] was inactive. Moreover, the compound was called inactive in test [7].

Regarding `C1=COCCC1`, the result in test [1], in test [2], in [3], in [4], in [9] and in test [6] was inactive. In addition, the result in [7] and in test [8] was inactive.

In the case of `CCC(=O)OC(C)(C)C1CC=C(C)CC1` (centres undefined), the compound was classed as inactive in test [1], in [2], in test [3], in test [4], in test [9] and in [6]. Moreover, the result in [7] and in test [8] was inactive.

Turning to `CCCCCCCCCCCCOC(C)=O`, the compound was called inactive in [1], in test [2], in test [3], in test [4], in test [5] and in [6]. In addition, the call in test [7] and in test [8] was inactive.

Consider `CC/C=C\CCOC(=O)C(C)C`, for which the outcome in [1], in test [2], in test [3], in [4], in [9] and in test [6] was inactive. The compound was called inactive in [7] and in [8].

`CCCCCCCC(=O)N(C)C`: the call in test [1], in [2], in [3], in test [4], in test [6] and in test [7] was inactive. For the same compound, in test [8], the result was inactive.

`Nc1ccn([C@H]2CC[C@@H](CO)O2)c(=O)n1`: the result in test [1], in [2], in test [3], in test [4], in test [9] and in test [6] was inactive. For the same compound, the outcome in test [7] was inactive.

As to `CC(C)=CC(=O)O`, the compound was classed as inactive in test [1], in test [2], in test [3], in test [4], in [9] and in [6]. In addition, in test [7], the call was inactive.

For the compound `CC(=O)CC(C)(C)C1CCCCC1`, the outcome in [1], in [2], in test [3], in test [4], in test [5] and in [6] was inactive. Also, the compound was classed as inactive in test [7] and in [8].

In the case of `O=[N+]([O-])c1cc(N(CCO)CCO)ccc1NCCO`, the result in test [1], in test [2], in [3], in test [4], in [5] and in [6] was inactive. The outcome in test [7] and in test [8] was inactive.

For the compound `CC(O)CN` (centres undefined), the outcome in [1], in [2], in [3], in [4], in [9] and in test [6] was inactive. The compound was called inactive in test [7] and in test [8].

Regarding `CC1=CC[C@@H]2C[C@H]1C2(C)C`, the compound was called inactive in test [1], in [2], in test [3], in test [4], in [9] and in [6]. In addition, the compound was called inactive in test [7] and in test [8].

Turning to `CCn1cc(C(=O)O)c(=O)c2ccc(C)nc21`, the compound was classed as inactive in test [1], in test [2], in test [3], in test [4], in test [9] and in test [6]. Besides, the call in test [7] and in [8] was inactive.

As for `CC(=O)c1ccc2ccccc2c1`, the result in [1], in [2], in test [3], in [4], in test [6] and in test [7] was inactive. In addition, the half-maximal activity concentration (AC50) in [5] was 3.53 µM (active).

In the case of `CC(C)(C)C1CCC(O)CC1` (centres undefined), the call in test [1], in [2], in test [3], in [4], in test [9] and in test [6] was inactive. Also, the call in [7] and in test [8] was inactive.

Take `O=S1(=O)CC(Cl)(Cl)C(Cl)(Cl)C1`: the outcome in [1], in test [2], in [5], in test [9], in test [6] and in [7] was inactive. Besides, the AC50 in test [3] is 2.22 µM (active).

Regarding `CC(C)N1C(=O)c2ccccc2C1=O`, the result in [1], in test [2], in [4], in test [5], in test [9] and in [6] was inactive. Further, the outcome in test [7] was inactive.

Take `CC(=O)CCc1ccc(O)cc1`: the result in test [1], in test [2], in [3], in test [9], in test [6] and in test [7] was inactive.

`CCCCCCCCCCO[C@@H]1O[C@H](CO)[C@@H](O)[C@H](O)[C@H]1O`: the compound was classed as inactive in test [1], in test [2], in test [3], in test [5], in [9] and in test [6]. Also, the compound was classed as inactive in [7] and in test [8].

For `CCCCCC#CC(=O)OC`, the outcome in test [1], in [2], in test [3], in test [5], in [9] and in [6] was inactive. For the same compound, in test [7], the call was inactive.

For `Cc1ccccc1S`, the half-maximal activity concentration (AC50) in [1] is 72.3 µM (active). Further, the outcome in [2], in test [3], in test [5], in [6] and in test [7] was inactive.

For `COc1ccc(N)c(C)c1`, the result in test [1], in [2], in [3], in test [5] and in test [6] was inactive. Further, the AC50 in [9] is 70 µM (active); in [7], 151 µM (active).

Turning to `CC/C=C\CCOC(C)OCC` (centres undefined), the compound was classed as inactive in test [1], in test [2], in [3], in [5], in test [9] and in [6]. For the same compound, the compound was classed as inactive in test [7].

In the case of `CC1=CCC(C(C)(C)O)CC1` (centres undefined), the call in test [1], in [2], in test [4], in test [5], in test [9] and in [6] was inactive. The call in test [7] was inactive.

On to `COc1ccccc1NC(=O)CC(C)=O`, for which the result in test [1], in test [2], in [3], in test [9], in test [6] and in test [7] was inactive. In addition, the outcome in [8] was inactive. Besides, the half-maximal activity concentration (AC50) in test [5] is 34.8 µM (active).

Consider `O=S(=O)(O)c1cc(S(=O)(=O)O)c2c(N=Nc3ccccc3)c(O)ccc2c1`, for which the call in [1], in test [2], in [3], in test [5], in [6] and in [7] was inactive.

As for `C[N+](C)(C)CCO`, the compound was called inactive in test [1], in test [2], in [3], in [5], in [9] and in [6]. In addition, the result in test [7] was inactive.
